Measurements from the supplement of paper PMC6555819.

Test system: VDR:RXRa (NR concentration 270 nM, RXRa partner concentration 90 nM)
Assay: PBM binding z-score (relative to random genomic background probes); higher = stronger binding; sequences stand for … in GC…GCGATTGACAGCGTAGAATGAAGG
Protocol: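 Protein-binding microarray (Agilent 4x180K custom design, double-stranded 60-nt probes: 5' GC cap, 34-nt variable region, 24-nt constant primer region; full probe sequence given). Purified or IVT nuclear receptor:RXRα heterodimers (3:1 NR:RXRα, mostly 270:90 nM) or homodimers were incubated for 1 h in PBS with 2% milk and no ligand, then detected with Alexa488 antibodies. Fluorescence from o1-orientation probes (~5 replicates averaged) was converted to z-scores against 500 random hg19 background probes. Variable regions are seed direct-repeat (DR0–DR5) sites, all their single-nucleotide variants and half-site ablations.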

Point of comparison: CCAGACAGGTGAAAGGTAACACAGTCTGGTACGC, PBM binding z-score 0.959. Against it:
- TCAGACAGGTGACGGTAACTCAGGTACGCAGTCG — lower, 0.324
- ATCTCTAGGTAAGACTCAGTTCTGTGAAGAACGC — lower, 0.069
- TCTTGTAGATCCATAGAGGTTAAGAAAGTGCGCT — higher, 1.69
- AGAACGAGGGCAATGAGTTGATAGCGCGGGTGGC — higher, 5.04
- AACTCTAGGTAAAGTTCAGTGAAAGATCGATAGA — higher, 1.15
- ATATGTAGGTTAGCTGGGGTCATTCAAACTAGGC — higher, 6.37
- ACTTGCAGGCCAAGTTTGGGTCACTCAAACAAAG — lower, 0.755
- CAGCCTAGGTCAGCGCCAGTATAGGAGGAACGTT — lower, 0.303
- CCTGTTAGGTCATGGTCAGCTAATCTACAGTATG — higher, 2.02
- CCTTACGGGTCACTGACGGGTTATAGCATTTGGA — higher, 3.7
- TGAATGAGGTTATAAGATCAGGGGACGTTGCAAA — higher, 1.16
- ATCTCTAGGTAAGAGTTCAGTGAATCCCGAGGAT — higher, 2.22
- CGTCCAAGGTCAATGCTAGGTCAGTGACAGCATT — higher, 4.87
- GCTTGTAGATCAAGGTTATGAAAGACTAAGCTAA — lower, 0.325
- CAAACTAGGTCACCGGAACGTCAAAGTCCGCATG — higher, 2.48
- TCGAGAAGGTTACCAATGGGGCATTCAGCTTTCT — lower, 0.778
- GATACAGGGTCAGCTGGAGGCCAGAGTATGGAAA — higher, 3.29
- TCTTGTAAATCAACAGGAGGTTAAGAAAGATCGA — higher, 1.16
- ATCTCTAAGTAACCAAGTTCAGTGAATGCCGAAC — higher, 2
- CGTCCAAGGTCAGAGAGTTCAGTGAATGCCGAGT — higher, 7.65
- ACTAACAGGCCAAGTTTGGGTCACTCAAACAAAG — higher, 0.973
- AGTCAAAGTTCACAAGGTAACGTAAGATTCAGCT — higher, 4.25
- GCTAGCAGGACATTTGGGTCACTCAATGACGGGC — lower, 0.429
- CCTACTGGGCCATTCAGCGGTCATTGATCATATG — lower, -0.109
- ATATGTAGGTTATCGGGTCATTTAGTTTGCGCAT — higher, 4.24
- CAAACTAGGTCAAGAGTTCAAAGTCCGCTTCCCG — higher, 6.21
- ACTATTAGTTAACTTAGGGCAACCGATACGACGC — lower, 0.299
- ATCGGAAGGTCGAAGGTGAGTATACCCACCCGAA — higher, 1.5
- ATCGAAAGGTCGTGAGGTTAGTATACAGAAAGGC — higher, 4.66
- AGGATGAGGTTATACGTAGATCAGGGAAGAAAGT — higher, 1.66
- GCTGCTAGGACAGGTTGGTCAGCTAACGGGTACG — lower, -0.674
- AATACAGGGTCATCGTAGGCCAGCGTACGCACAG — higher, 5.21
- CTCGAAAGCTCGGTTGAGGTGAGTATACGGATAA — lower, -0.326
- ATCTGTAGGTAAAAGTTCAGTGAATCCCGAGGAT — higher, 1.27
- CGTTCAAGGTCAGAGAGGTCAGTGAATGCCGAGT — higher, 7.5
- CGTCAGAGTTCAACTAAGGTAACGTAAAGCACGC — higher, 5.28
- TGAATGAGGTTATAAGATCAGGGAGCGTTGCAAA — lower, 0.606
- CCTACTGGGCAAAGGTCATTGATCAGTCAAAGCA — higher, 4.36
- TGAATGAGGTTATAAGATCAAGGAACGTTGCAAA — higher, 1.1
